Screening data as filed in PubChem BioAssay.
CF NFkB block: cystic fibrosis NF-kB activation inhibition | inhibition, % at 5 µM | AID 588850 | 0.86% of 360,000 active | KKLEB NF-kB-GFP reporter, PAF-induced, GFP fluorescence overnight;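 active means at least 50% inhibition at 5 µM, scaled per plate between neutral and stimulator controls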;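 further: PAF is a Pseudomonas aeruginosa culture filtrate used as stimulus; plate controls were PAF-stimulated DMSO wells for no effect and unstimulated DMSO wells for full effect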
ABHD5 PLIN5 PPI: inhibitors of human ABHD5-perilipin-5 interaction. Q00G26+Q8WTS1. inhibition, % at 4 µM. 0.78% of 360,000 active. Split G. princeps luciferase complementation, luminescence, 4 h;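 active means inhibition above the mean inhibition across every tested compound plus 3 SD, cut at about 22% in these data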;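 further: 0% = DMSO only wells and the 100% control is not disclosed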
Mdm2-MdmX inh: disrupts the human Mdm2-MdmX interaction | O15151+Q00987 | SaOS-2 split-luciferase Mdm2/MdmX complementation, luminescence | inhibition, % at 8 µM | 3% of 330,000 active;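 active means inhibition of at least 50% at 8 µM in the primary screen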
Peg3 promoter: inhibitors of Peg3 promoter. HeLa PEG-Prom luciferase reporter, luminescence, overnight. inhibition, % at 20 µM. 1.7% of 360,000 active;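 active means inhibition of at least 50% at 20 µM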
HIF-2a inh: HIF-2a inhibition; 786-0 RCC cells HIF-2a reporter, luciferase luminescence, overnight; inhibition, % at 18.8 µM; 0.72% of 360,000 active;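 active means inhibition of the luminescence signal of 40% or more relative to plate controls, in a single-dose primary screen at 18.75 µM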
KKLEB tox: reduces viability of KKLEB cystic fibrosis airway cells; KKLEB CF airway cells viability, ATPlite luminescence, overnight; stronger effect = lower value; cells stimulated with P. aeruginosa culture filtrate; activity change (cytotoxicity), % at 5 µM; 0.36% of 360,000 active; AID 602141;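 active means corrected activity change at or below -50% at 5 µM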
Mdm2 MdmX conf: human Mdm2/MdmX binding inhibition, confirmed; luminescent assay; inhibition, % at 8 µM; shares compounds with Mdm2-MdmX inh; 55% of 10,000 active; in the data active means inhibition above about 40%
FLuc counter: full-length luciferase inhibition in Mdm2/MdmX counter-screen | SaOS-2 full-length luciferase counterscreen, luminescence | shares compounds with Mdm2-MdmX inh | 77% of 6,200 active | AID 504607 | inhibition, % at 8 µM;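 active means mean inhibition at 8 µM reaching about 37%, which flags the compound as non-specific, limit read from the data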;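 further: p53-null SaOS-2 cells with luciferase driven by a doxycycline-inducible promoter; compound on cells about two nights before reading with doxycycline added after day one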
Numbers without * were called inactive; . = no result given. Only some compounds are listed: those with a hit (about 4.6% of all), similar ones and a draw of the others.

SMILES	CF NFkB block	ABHD5 PLIN5 PPI	Mdm2-MdmX inh	Peg3 promoter	HIF-2a inh	KKLEB tox	Mdm2 MdmX conf	FLuc counter
C[C@@H]1CN([C@@H](C)CO)C(=O)c2cc(NC(=O)Nc3ccc(F)cc3)ccc2O[C@@H]1CN(C)Cc1ccc(Oc2ccccc2)cc1	18	6	94*	80*	1	-9	21	.
N#CCC(=O)N/N=C/c1cn(Cc2cccc3ccccc23)c2ccccc12	2	3	66*	26	15	-10	64*	55*
CCCn1c(SCC(=O)NCc2ccc3c(c2)OCO3)n[nH]c1=O	10	0	-27	0	2	6	.	.
CCOc1cccc(-c2nn(-c3ccccc3)cc2/C=C(/C#N)C(=O)NCCCn2ccnc2)c1	6	12	77*	36	25	-27	39	51*
CO/N=C\CC(=O)Nc1ccc(Oc2ccccc2)cc1	30	-3	52*	12	-19	-6	63*	73*
Cc1cnc(NC(=O)c2cc(S(=O)(=O)N(C)C)ccc2N2CCCC2)s1	14	0	53*	30	-8	-17	32	50*
Cn1nc(-c2ccc(Cl)cc2)c2cc(C(=O)N3CCN(c4ccccc4)CC3)sc21	-1	-2	38	4	11	-16	.	.
CCN(C(=O)C(C)N1C(=O)/C(=C/c2ccco2)SC1=S)C1CCS(=O)(=O)C1 (stereo not drawn)	23	1	55*	45	-4	12	2	.
Clc1cccc(Cl)c1CSc1nnc(-c2ccncc2)s1	33	8	78*	-108	-332	-28	33	.
Cc1ccc2nc(-c3ccccc3)c(Cc3ccsc3)n2c1	.	1	.	.	-133	.	.	.
Cc1[nH]c2ccccc2c1C(C#N)(C#N)C1C(=O)c2ccccc2C1=O	25	0	61*	39	3	15	43*	11
O=C(O)/C=C\C(=O)Nc1ccccc1C(=O)N1CCC(O)(c2ccc(Cl)cc2)CC1	8	5	.	6	11	0	.	.
O=C(Cc1n[nH]c(=O)c2ccccc12)OCC(=O)c1ccc(F)cc1	-4	11	19	9	19	-6	.	.
COc1cc2c(cc1NC(=O)CN(C)Cc1ccc(OC)c(OC)c1)oc1ccccc12	20	10	51*	10	-8	-26	59*	58*
COc1ccc(C(=O)O/N=C(\N)c2ccccc2)cc1	-8	7	55*	31	-189	5	22	.
Cc1ccc(S(=O)(=O)N2c3cc(C)ccc3OCC2C(C)(C)C)cc1 (stereo not drawn)	30	-10	63*	42	21	-9	72*	48*
Cc1c(-c2ccc(Cl)cc2)oc(=O)c2c(N)n(-c3ccccc3)nc12	21	-3	86*	-68	-64	-26	7	.
COc1cc2c(cc1OC)[C@@H](Cc1ccc(OCCC#N)cc1)N(C)CC2	9	2	-33	6	12	-8	.	.
Cc1cc(C(=O)CSc2nncs2)c(C)n1Cc1ccco1	-14	4	-95	-134	-89	-2	.	.
Cc1ccc(/C=N/NC(=O)c2c(C)nc3ccc(Br)cn23)cc1	13	3	50*	22	13	0	55*	53*
N#C/C(=C/c1cn(-c2ccccc2)nc1-c1cccc(S(=O)(=O)N2CCCC2)c1)C(=O)NCc1ccco1	-19	9	13	21	20	3	.	.
NNC(=O)c1cccc(COc2ccc(Br)cc2)c1	-6	-7	-37	-202	0	0	.	.
O=C(NCc1ccccc1)c1nnc(CS(=O)(=O)c2ccccc2)o1	-17	2	-8	-7	2	4	.	.
C=CCn1c(SCC(=O)Nc2cc3oc4ccccc4c3cc2OC)nnc1-c1cnccn1	-8	2	22	-1	-18	2	.	.
Cc1onc(-c2ccccc2)c1C(=O)NC(=S)NNC(=O)c1ccc(O)cc1O	39	-1	59*	27	3	-30	43*	71*
SMILES	CF NFkB block	ABHD5 PLIN5 PPI	Mdm2-MdmX inh	Peg3 promoter	HIF-2a inh	KKLEB tox	Mdm2 MdmX conf	FLuc counter
COc1ccc2[nH]c3c(N4CCC(O)(c5cccc(C(F)(F)F)c5)CC4)ncnc3c2c1	-17	0	75*	57*	-7	-9	67*	32
CC1(C)CC(=O)C2=C(C1)N1C(=C(C#N)C2c2ccc(Cl)cc2)N=C(N)c2ccccc21 (stereo not drawn)	-13	0	56*	32	30	0	0	.
CN1OC[C@@H]2CN(C(=O)C(C)(C)C)[C@H](c3ccc(-c4cccnc4)cc3)C[C@@H]21	-14	0	.	7	5	7	.	.
C[C@@H]1CN([C@H](C)CO)C(=O)c2cc(NC(=O)Cc3ccccc3)ccc2O[C@H]1CN(C)Cc1ccc(Oc2ccccc2)cc1	-9	0	73*	21	9	-5	26	.
COC(=O)[C@]1(CC(C)C)N[C@H](c2ccc(-c3cccc(Cl)c3)cc2)[C@@H]2C(=O)N(C)C(=O)[C@@H]21	32	-21	42	-22	6	-3	.	.
COc1ccc(C2CN=NC23CCc2ccccc2C3=O)cc1 (stereo not drawn)	-1	2	66*	30	-24	0	53*	89*
C[C@H](CO)N1C[C@H](C)[C@@H](CN(C)C(=O)Nc2ccc(C(F)(F)F)cc2)Oc2c(NC(=O)CCC(F)(F)F)cccc2C1=O	6	-9	27	-10	12	4	.	.
COc1ccccc1N1CCN(C(=O)c2sc3nc(C)nc(N4CCN(c5ccccn5)CC4)c3c2C)CC1	15	9	76*	47	10	-7	71*	38*
Cc1cccc2sc(NNC(=O)c3ccc(S(=O)(=O)N4CCc5ccccc5C4)cc3)nc12	-30	23*	83*	61*	30	2	82*	76*
COc1ccc(/C=C2/SC(=O)N(CCC(=O)Nc3ccccc3)C2=O)cc1OC	60*	-8	75*	10	-10	-54*	26	82*
Cc1c(C#N)c(NC(=O)CCl)n(Cc2ccccc2)c1C	17	-4	94*	53*	20	-16	86*	38*
CC(C)(C)C(C(=O)NCc1ccccc1)N1CCN(C(=O)C2CCCO2)CC1 (stereo not drawn)	.	1	.	.	8	.	.	.
CCOc1cc(CNCCO)cc(Br)c1OCc1ccc(Cl)cc1Cl	-4	2	100*	-15	1	-7	50*	26
CCOc1ccc(C(=O)Nc2cc(-c3nc4ccccc4[nH]3)ccc2Cl)cc1[N+](=O)[O-]	39	-3	93*	62*	27	-53*	23	.
